Laboratory results published in the supplement of paper PMC5662767.

System: Drosophila S2 cl14 SmoIP sensor cells
Assay: normalized SmoIP GFP fluorescence (untreated unstimulated = 0%, untreated Hh-stimulated = 100%); higher = more Smo activation sensor fluorescence
Details: compound concentration: 2 uM, 24 h
[1] = stimulation: Hh conditioned medium (+Hh)
[2] = stimulation: mock conditioned medium (-Hh)
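Also: flow cytometry read-out as median GFP intensity of gated cells, compounds added 30 min before Hh-conditioned or mock medium, mock-treated cells serving as unstimulated baseline.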

SMILES	normalized SmoIP GFP fluorescence [1]	normalized SmoIP GFP fluorescence [2]
O=C(O)CCc1ccc(NCc2cccc(Oc3ccccc3)c2)cc1	105%	-2.19%
CCC(C)(Oc1ccc(C2(c3ccc(OC(C)(CC)C(=O)O)cc3)CCCCC2)cc1)C(=O)O (centres undefined) [clinofibrate]	131%	-14.5%
CN1CCN(C(c2ccccc2)c2ccccc2)CC1 [cyclizine-2hcl]	104%	-5.15%
O=C(Nc1ccccc1-c1cn2c(CN3CCNCC3)csc2n1)c1cnc2ccccc2n1	107%	1.57%
Oc1cccc(-c2nc(N3CCOCC3)c3oc4ncccc4c3n2)c1	85.1%	4.26%
COc1ccc(COc2cc3oc(=O)c4cc(C(C)O)ccc4c3cc2OC)cc1 (centres undefined) [Palomid-529-P529]	134%	-15.8%
Cn1cc(-c2ccc3nnc(C(F)(F)c4ccc5ncccc5c4)n3n2)cn1	96.1%	-2.42%
O=C(Nc1ccccc1)Nc1ccc(-c2ccc(C(=O)[C@@H]3CCC[C@H]3C(=O)O)cc2)cc1	128%	-11%
O=C(Nc1ccncc1)c1cc([N+](=O)[O-])ccc1Cl	114%	-2.82%
Cn1cnc2c(F)c(Nc3ccc(Br)cc3Cl)c(C(=O)NOCCO)cc21	126%	42.9%
Nc1nc(N)c2nc(-c3ccccc3)c(N)nc2n1 [triamterene]	104%	-6.06%
C[C@H](Cn1cnc2c(N)ncnc21)OCP(=O)(O)O [Tenofovir]	104%	-4.47%
Cc1ccc(=O)n(-c2ccccc2)c1 [pirfenidone]	107%	-3.16%
CNCc1ccc(-c2[nH]c3cc(F)cc4c3c2CCNC4=O)cc1	115%	0.489%
O=C(NC[C@H]1CN(c2ccc(N3CCOCC3=O)cc2)C(=O)O1)c1ccc(Cl)s1 [Rivaroxaban]	103%	-1.34%
CN1CCN(C2CCN(C(=O)Nc3cc(Oc4ccc(NC(=O)C5(C(=O)Nc6ccc(F)cc6)CC5)c(F)c4)ccn3)CC2)CC1 [golvatinib-e7050]	125%	12.5%
CNC(=O)c1ccc(C)c(-n2c(C)cc(OCc3ccc(F)cc3F)c(Br)c2=O)c1	130%	-8.41%
CCc1c(C(=O)NCCc2ccc(N3CCCCC3)cc2)[nH]c2ccc(Cl)cc12	167%	-0.804%
CC[C@H](Nc1ncnc2[nH]cnc12)c1nc2cccc(F)c2c(=O)n1-c1ccccc1	126%	-12.7%

SMILES	normalized SmoIP GFP fluorescence [1]	normalized SmoIP GFP fluorescence [2]
Cc1cc(F)c(Nc2ncnc3cc(OCc4ccccc4)ccc23)cc1O	104%	-3.39%
O=C(NNc1ccccc1)c1ccncc1	105%	-2.71%
CN(C)Cc1ccc(-c2nc3cccc4c3n2CCNC4=O)cc1	120%	-14.3%
COc1ccc2cccc(CCNC(C)=O)c2c1 [Agomelatine]	102%	5.66%
Cc1ccc(S(=O)(=O)NC(=O)NN2CC3CCCC3C2)cc1 (centres undefined) [gliclazide-diamicron]	111%	-13.7%
C[C@@H](O[C@H]1OCCN(Cc2n[nH]c(=O)[nH]2)[C@H]1c1ccc(F)cc1)c1cc(C(F)(F)F)cc(C(F)(F)F)c1 [Aprepitant]	115%	-5.98%
CCC(CC)CC1(C(=O)Nc2ccccc2SC(=O)C(C)C)CCCCC1 [dalcetrapib-jtt-705]	137%	-10.6%
O=C(c1ccc(/C=C/c2n[nH]c3ccccc23)cc1)N1CCNCC1	83%	-1.34%
COc1ccccc1Oc1c(NS(=O)(=O)c2ccc(C(C)(C)C)cc2)nc(-c2ncccn2)nc1OCCO [bosentan-hydrate]	109%	-1.63%
Cc1ccc(NC(=O)c2cccc(N(C)C)c2)cc1NC(=O)c1ccc(O)cc1	120%	-14.7%
Cc1nc(Nc2ncc(C(=O)Nc3c(C)cccc3Cl)s2)cc(N2CCN(CCO)CC2)n1 [Dasatinib]	126%	-3.93%
Oc1cc(O)cc(/C=C/c2ccc(O)c(O)c2)c1 [piceatannol]	114%	-2.08%
O=C(Nc1c(Cl)cncc1Cl)c1ccc(OC(F)F)c(OCC2CC2)c1 [Roflumilast(Daxas)]	134%	-8.23%
C/C=C1\[C@H]2C=C(C)C[C@]1(N)c1ccc(=O)[nH]c1C2 [(-)-Huperzine-A]	139%	-7.42%
N#Cc1c(O)c2c(-c3ccc(-c4ccccc4O)cc3)csc2[nH]c1=O	139%	6.28%
O=C(O)Cn1nnc(-c2cc(N3CCC(Oc4cc(F)ccc4Br)CC3)no2)n1	80.4%	13.3%
CC(C)(C#N)c1ccc(N2C(=O)OCc3cnc4ccc(-c5cnc6ccccc6c5)cc4c32)cc1	148%	28.4%
Cc1cc(Nc2cc(CN3CCOCC3)c3nc(C)c(Cc4ccc(Cl)cc4F)n3n2)n[nH]1	109%	-5.53%
